Source: PubChem BioAssay AID1850 (Southern Research Specialized Biocontainment Screening …, 2009)
About 1,000 (0.32%) of roughly 310,000 compounds were called active. The list is a sample of the results. Potency and affinity values are given separately. A number with no mark means an inactive call. No rule for the calls is given here.

Test: Inhibition of PhoP regulon, Salmonella typhi GFP reporter cells, confirmation, 4 h (AID 1850);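 also: 0% = induced wells with vehicle and 100% = uninduced wells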
Conditions: Salmonella Typhi PhoP-promoter GFP reporter, fluorescence, at 50 µM, active compounds read high

Q: For `O=C(COc1ccc(Cl)cc1Cl)N1CCCCCC1`, which inhibition is on record?
A: 3.1%

Q: Which inhibition does the source give for `Cc1csc(N/N=C\c2cccnc2)n1` here?
A: -7.97%

Q: Which inhibition does the source give for `Clc1cccc(Cl)c1/C=N\Nc1nccs1` here?
A: -7.79%

Q: Which inhibition does the source give for `O=C(Nc1ccc(Cl)c(Cl)c1)Nc1nccs1` here?
A: 0.93%

Q: With `C(=N\c1nccs1)/c1cccnc1` as the compound, how does the inhibition read?
A: 10.7%

Q: For `Fc1cccc(/C=N/Nc2ccccn2)c1`, which inhibition is on record?
A: -0.26%

Q: With `CC(=O)Nc1sc(N/N=C\c2cccc(Cl)c2)nc1-c1cccs1` as the compound, how does the inhibition read?
A: -2.74%

Q: With `O=C(Nc1ccc(Cl)cc1)Nc1nccs1` as the compound, how does the inhibition read?
A: -2.29%

Q: Which inhibition does the source give for `FC(F)(F)c1ccc(N/N=C/c2cccnc2)nc1` here?
A: -6.21%

Q: With `Cc1[nH]nc2c1C(c1ccccc1F)NC2=O` (stereo not drawn) as the compound, how does the inhibition read?
A: 8.34%

Q: With `COc1cccc(NC(=O)N(CCN(C)C)C(C)c2cccnc2)c1` (stereo not drawn) as the compound, how does the inhibition read?
A: 1.53%

Q: With `Cc1ccc(NC(=O)CCn2cnc3ccccc3c2=O)cc1Cl` as the compound, how does the inhibition read?
A: 5.48%

Q: With `CCOc1ccc(NS(=O)(=O)c2ccc(C(=O)NCC(c3ccc(OC)cc3)N3CCCC3)cc2)cc1` (stereo not drawn) as the compound, how does the inhibition read?
A: 4.44%

Q: For `Cc1cccnc1Sc1c([N+](=O)[O-])ncn1C`, which inhibition is on record?
A: -0.07%

Q: Which inhibition does the source give for `O=C(Nc1cccnc1)C1CCC(CNS(=O)(=O)c2cccc3nsnc23)CC1` (stereo not drawn) here?
A: 8.22%

Q: With `CC(=O)c1cc(F)ccc1OCC(=O)N1CCCc2ccccc21` as the compound, how does the inhibition read?
A: 5.07%

Q: For `CN1CCN(c2ccccc2NC(=O)c2ccc(N3CCCC3)c([N+](=O)[O-])c2)CC1`, which inhibition is on record?
A: 20.3%

Q: For `O=S(=O)(Cc1ccccc1Cl)NCCc1ccccc1`, which inhibition is on record?
A: 0.01%

Q: With `CCOC(=O)c1sc(NC(=O)c2ccccc2)cc1C` as the compound, how does the inhibition read?
A: 3.11%

Q: With `Cc1nc(NC(=O)c2ccccc2)sc1C` as the compound, how does the inhibition read?
A: -2.8%

Q: Which inhibition does the source give for `Cc1sc(NC(=O)c2ccccc2)c(C(=O)c2ccccc2)c1C` here?
A: -8.66%

Q: For `Cc1cc(NC(=O)c2ccccc2)cc(NC(=O)c2ccccc2)c1C`, which inhibition is on record?
A: 2.54%

Q: For `O=C(CSc1cc([N+](=O)[O-])cc(S(=O)(=O)Cc2ccccc2)c1)NC1CC1`, which inhibition is on record?
A: -3.36%

Q: With `Cc1cccn2c(CNCC3OCCc4ccccc43)c(C(=O)N3CCCCC3)nc12` (stereo not drawn) as the compound, how does the inhibition read?
A: 2.24%

Q: Which inhibition does the source give for `COc1ccc(C(=O)NCCc2cc3ccc(C)c(C)c3[nH]c2=O)cc1OC` here?
A: -4.33%

Q: For `O=C1OCC(CO)(CO)N=C1NNc1cc(Cl)ccc1Cl`, which inhibition is on record?
A: 6.11%

Q: For `O=C1OCC(CO)(CO)N=C1NNc1ccccc1Cl`, which inhibition is on record?
A: 8.82%

Q: For `Cc1cc(C)c(NC(=O)C2CCCN2CCO)c(C)c1` (stereo not drawn), which inhibition is on record?
A: 6.37%

Q: Which inhibition does the source give for `Cc1ccc(C)c(NC2=NC3(CCCCC3)N=C(N)N2)c1` here?
A: -8.53%

Q: Which inhibition does the source give for `Cc1ccccc1NC1=NC2(CCCC2)N=C(N)N1` here?
A: -0.71%

Q: Which inhibition does the source give for `COc1ccc(OC)c(NC2=NC3(CCCCC3)N=C(N)N2)c1` here?
A: -2.55%

Q: With `Cc1cccc(NC2=NC3(CCCCC3)N=C(N)N2)c1C` as the compound, how does the inhibition read?
A: 1.1%

Q: For `NC1=NC2(CCCC2)N=C(Nc2ccccc2)N1`, which inhibition is on record?
A: 0.23%

Q: Which inhibition does the source give for `COc1ccc(OC)c(NC2=NC3(CCCC3)N=C(N)N2)c1` here?
A: -3.8%

Q: Which inhibition does the source give for `Cc1ccc(NC2=NC3(CCCCC3)N=C(N)N2)c(C)c1` here?
A: 8.94%

Q: For `Cc1cc(C)cc(NC2=NC3(CCCCC3)N=C(N)N2)c1`, which inhibition is on record?
A: 18%

Q: For `COc1ccc(S(=O)(=O)N2CCCc3ccccc32)cc1[N+](=O)[O-]`, which inhibition is on record?
A: 1.36%

Q: For `Clc1ccc(-c2c[n+]3c(n2-c2ccccc2)SCC3)cc1`, which inhibition is on record?
A: 22.2%

Q: For `CCc1cc2cc(C)ccc2nc1SCC(=O)Nc1cc(C)on1`, which inhibition is on record?
A: -6.66%

Q: For `COc1cccc(CNC(=O)CC(NC(=O)c2ccccc2)c2ccccc2)c1` (stereo not drawn), which inhibition is on record?
A: -2.43%

Q: With `O=[N+]([O-])c1cc(NCCO)c(N2CCCCCC2)c2nonc12` as the compound, how does the inhibition read?
A: -4.05%

Q: For `CCCS(=O)(=O)N1CCC(C(=O)NC2CCCC(C)C2C)CC1` (stereo not drawn), which inhibition is on record?
A: 3.41%

Q: Which inhibition does the source give for `C[C@H](NC(=O)[C@@H]1Cc2ccccc2CN1)C(=O)Nc1ccc2c(c1)OCCO2` here?
A: -6.47%

Q: With `CCc1cccc2c(C(=O)COC(=O)c3ccccc3)c[nH]c12` as the compound, how does the inhibition read?
A: -6.08%

Q: With `CCc1cccc2c(C(=O)COC(=O)c3ccc(O)cc3)c[nH]c12` as the compound, how does the inhibition read?
A: -22.3%

Q: For `O=C(c1ccco1)N1CCN(C(=O)C23CC4CC(CC(C4)C2)C3)CC1`, which inhibition is on record?
A: -6.11%

Q: Which inhibition does the source give for `O=C(O)c1ccc(Nc2nc3ccc(Cl)cc3[nH]2)cc1` here?
A: -11.1%

Q: Which inhibition does the source give for `O=C(O)c1ccc(-c2nnn(Cc3cccc(C(F)(F)F)c3)n2)cc1` here?
A: 16.4%

Q: Which inhibition does the source give for `CC1CCC(NC(=O)c2ccc(S(C)(=O)=O)cc2)CC1` (stereo not drawn) here?
A: -20%

Q: Which inhibition does the source give for `CCc1ccc(NC(=O)[C@H](C)NC(=O)C2CCN(C(=O)[C@@H](N)C(C)C)CC2)cc1` here?
A: 3.36%

Q: For `CCN1CCN(CCNC(=O)C2CCN(Cc3nc(-c4ccc(Cl)cc4)oc3C)CC2)CC1`, which inhibition is on record?
A: 6.8%

Q: For `Cc1oc(-c2cccc(Cl)c2)nc1CN1CCC(C(=O)NCC2CCCO2)CC1` (stereo not drawn), which inhibition is on record?
A: 1.34%

Q: For `CCN(CCNC(=O)C1CCN(Cc2nc(-c3ccc(Cl)cc3)oc2C)CC1)c1ccccc1`, which inhibition is on record?
A: 6.02%

Q: Which inhibition does the source give for `Cc1oc(-c2cccc(Cl)c2)nc1CN1CCC(C(=O)NC2CC2)CC1` here?
A: -4.63%

Q: For `COCCCNC(=O)C(F)(F)C(F)(F)C(=O)NCCCOC`, which inhibition is on record?
A: -11.6%

Q: For `S=C(NCCc1ccccn1)Nc1ccccc1`, which inhibition is on record?
A: 7.23%

Q: For `Cc1cccc(C)c1NC(=O)C[N+](C)(C)CC(O)COc1cccc2ccccc12` (stereo not drawn), which inhibition is on record?
A: -1.2%

Q: For `Cc1cc(C)c(NC(=O)COc2nncc3ccccc23)c(C)c1`, which inhibition is on record?
A: -9.5%

Q: Which inhibition does the source give for `CCn1cc(/C=C/C(=O)c2ccc(O)cc2)c(C)n1` here?
A: 2.07%

Q: For `O=c1c2ccccc2nc(-c2ccc([N+](=O)[O-])cc2)n1-c1ccccc1`, which inhibition is on record?
A: -1.83%

Q: Which inhibition does the source give for `c1ccc2c(c1)C(=NCC1CCCO1)NC2=NCC1CCCO1` (stereo not drawn) here?
A: -5.37%

Q: Which inhibition does the source give for `O=S1(=O)NC(=NC2CCCCCC2)c2ccccc21` here?
A: -8.09%

Q: For `CCOC(=O)[C@@H]1[C@H]2COc3cc(OC)ccc3[C@H]2N2C(=O)N(c3ccc(C(F)(F)F)cc3)C(=O)[C@@]12C`, which inhibition is on record?
A: -14.6%
